Our source for the fluorescence ratio to DMSO values is PubChem BioAssay AID602162 (NMMLSC, 2011).

Out of some 360,000 compounds screened, about 690 (0.19%) were called active. The sample holds actives, similar compounds and a random draw of the others, so the mix is not that of the screen.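 The calls were made as follows: active = fluorescence ratio to DMSO below 75%, the collection mean minus 3 SD; inconclusive = too few cells collected in the well; inactive = the rest.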

Chain of ATP-binding cassette sub-family B member 6 (Homo sapiens) (Q9NP58 whole entry, looked up): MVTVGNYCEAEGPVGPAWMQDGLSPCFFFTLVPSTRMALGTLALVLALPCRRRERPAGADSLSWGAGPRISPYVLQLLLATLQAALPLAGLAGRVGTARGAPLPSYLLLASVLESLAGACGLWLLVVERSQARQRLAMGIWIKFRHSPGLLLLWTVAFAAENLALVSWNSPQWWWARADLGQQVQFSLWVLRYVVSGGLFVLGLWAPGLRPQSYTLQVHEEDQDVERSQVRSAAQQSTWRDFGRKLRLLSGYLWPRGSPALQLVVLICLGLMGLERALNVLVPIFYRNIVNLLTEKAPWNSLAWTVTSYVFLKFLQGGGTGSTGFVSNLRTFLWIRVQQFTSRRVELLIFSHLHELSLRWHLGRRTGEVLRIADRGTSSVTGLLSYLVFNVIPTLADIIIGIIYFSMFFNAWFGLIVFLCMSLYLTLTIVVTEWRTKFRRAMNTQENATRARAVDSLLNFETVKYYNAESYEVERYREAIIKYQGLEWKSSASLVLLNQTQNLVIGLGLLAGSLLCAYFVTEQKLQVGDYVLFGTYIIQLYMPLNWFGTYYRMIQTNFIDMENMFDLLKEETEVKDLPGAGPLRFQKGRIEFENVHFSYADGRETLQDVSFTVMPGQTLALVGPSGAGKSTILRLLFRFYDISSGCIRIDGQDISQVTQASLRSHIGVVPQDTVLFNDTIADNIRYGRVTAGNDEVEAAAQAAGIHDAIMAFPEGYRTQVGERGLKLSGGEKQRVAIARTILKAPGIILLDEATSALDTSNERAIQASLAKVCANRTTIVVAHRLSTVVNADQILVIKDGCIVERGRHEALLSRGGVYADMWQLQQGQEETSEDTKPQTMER

The assay addresses ATP-binding cassette sub-family B member 6 (Homo sapiens) (UniProt Q9NP58). Briefly: ABCB6 transporter inhibitors, primary screen, K562-ABCB6 cells, flow cytometry, MLPCN library (AID 602162).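 Also: signal is porphyrin accumulated inside mitochondria; 100% equals median channel fluorescence of DMSO control wells; lower ratio means ABCB6 inhibition with less porphyrin fluorescence.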 The settings on record: K562-ABCB6 porphyrin accumulation, 1 h, at 10 µM, hits give low values. A general note: In flow cytometry, cells or beads pass a laser one at a time.
Regarding `CC1CCN(C(=O)CSc2nnc(-c3ccco3)n2N)CC1`, the fluorescence ratio to DMSO was 95% (inactive).
Regarding `CCOC(=O)c1ccc(-n2c(C)nc3c(cnn3-c3ccccc3C)c2=O)cc1`, the fluorescence ratio to DMSO is 100% (inactive).
In the case of `Cc1cccc(NC(=O)c2nc(S(=O)(=O)Cc3ccccc3)ncc2Cl)c1`, the fluorescence ratio to DMSO was 59% (active).
Under `CCOC(=O)C1CCCN(C(=O)COc2ccc(N(C)S(=O)(=O)c3ccc(C)cc3)cc2)C1` (stereo not drawn) stands 98% (inactive); under `CC1Sc2ccc(S(=O)(=O)CCC(=O)NCc3ccccc3Cl)cc2NC1=O` (stereo not drawn), 93% (inactive).
Under `O=C(OCC(=O)N1CCCCC1)c1ccc(OC(F)(F)F)cc1` stands 95% (inactive); under `Cc1cc(C)c(C(=O)CSc2nc(C)cc(=O)[nH]2)c(C)c1`, 101% (inactive).
As to `COCCNC(=O)C(OC(=O)c1cccs1)c1ccc(F)cc1` (stereo not drawn), the fluorescence ratio to DMSO was 100% (inactive).
For the compound `COc1ccccc1CNC(=O)CSc1nc(=O)n(Cc2ccncc2)c2c1CCC2`, the fluorescence ratio to DMSO was 100% (inactive).
As for `COC(=O)Cc1nc2c(N)nc(N)nc2[nH]c1=O`, the figure is 97% (inactive).
Take `COc1ccc(CCNc2nc(C)cc(C)n2)cc1OC`: the fluorescence ratio to DMSO is 95% (inactive).
As for `COC(=O)c1ccc(C2NC(=O)NC(C)=C2C(=O)N(C)C)cc1` (stereo not drawn), the figure is 117% (inactive).
Under `Cc1ccccc1Cn1c(C)c(C(=O)NCc2cccc(C(F)(F)F)c2)sc1=O` stands 98% (inactive).
Under `COc1cc(NS(=O)(=O)c2ccc(NC(=O)c3ccc(S(=O)(=O)N4CCCCC4)cc3)cc2)ncn1` stands 102% (inactive); under `C=CCn1c(SCC(=O)NC(=O)Cc2ccccc2)nc2ccccc2c1=O`, 99% (inactive).
As to `Cc1ccc(S(=O)(=O)N2C[C@@H]3CCCC[C@@H]3[C@@H](C)[C@H]2c2cn(Cc3ccccc3)c3ccc(F)cc23)cc1`, the fluorescence ratio to DMSO was 97% (inactive).
Under `COc1ccc(CNC(=O)CN2C(=O)NC3(CCCc4sccc43)C2=O)cc1` (stereo not drawn) stands 93% (inactive); under `Cc1cnc(NC(=O)Cn2cnc3c2c(=O)n(C)c(=O)n3C)s1`, 101% (inactive); under `O=C(NCc1ccco1)C(c1ccncc1)N(C(=O)Cn1nnc2ccccc21)c1ccccc1` (stereo not drawn), 94% (inactive).
For the compound `NC(=O)c1ncc(C(F)(F)F)cc1Oc1ccc(F)cc1`, the fluorescence ratio to DMSO is 91% (inactive).
On to `Cc1ccc2[nH]c3c(=O)n(CC(=O)NCCc4ccc(Cl)cc4)ncc3c2c1`, for which the fluorescence ratio to DMSO was 96% (inactive).
Take `CCCCc1nc2ccc(F)cc2cc1C`: the fluorescence ratio to DMSO was 95% (inactive).
Under `O=C(COc1nsnc1N1CCOCC1)Nc1ccccc1Cl` stands 95% (inactive).
`O=C(CSc1nnc(C2CC2)n1Cc1ccccc1)Nc1cccnc1Cl`: the fluorescence ratio to DMSO was 85% (inactive).
Under `CC1CCCCC1NC(=O)NC(=O)COC(=O)C1=NN(c2ccccc2)C(=O)CC1` (stereo not drawn) stands 102% (inactive); under `CS(=O)(=O)N(CC(=O)N1CCc2ccccc2C1)c1ccc(Br)cc1`, 95% (inactive); under `CS(=O)(=O)N1CCC(C(=O)N2CCN(c3ccccc3)CC2)CC1`, 108% (inactive).
Under `O=C(c1ccc(Cl)cc1)c1cnc(Nc2ccccc2)s1` stands 70% (active); under `CN(CC(=O)NC(=O)Nc1ccccc1F)Cc1ccccc1`, 97% (inactive).
`COc1ccc(CCNC2=C(Cl)C(=O)N(Cc3ccccc3)C2=O)cc1OC`: the fluorescence ratio to DMSO is 73% (active).
As for `CC(CC(=O)Nc1ccccc1)n1ccnc1` (stereo not drawn), the figure is 96% (inactive); as for `O=C(CSc1nnc(-c2cccnc2)n1CCc1ccccc1)NCc1ccccc1`, 110% (inactive).
On to `Cc1ccc(S(=O)(=O)N2CCC(Oc3ccc(-n4cnnn4)cc3)CC2)cc1`, for which the fluorescence ratio to DMSO is 96% (inactive).
Under `CC(C)(C)C(=O)c1cnc(Nc2ccccc2)s1` stands 94% (inactive).
Under `COc1cc2[nH]c(=S)n(Cc3ccc(F)cc3)c(=O)c2cc1OC` stands 72% (active); under `O=C(Nn1cnc2ccccc2c1=O)c1ccc([N+](=O)[O-])cc1Cl`, 98% (inactive).
As for `CC1(C)O[C@@H]2[C@H](O1)[C@@H](COS(=O)(=O)O)O[C@H]2n1cnc2c(=O)[nH]cnc21`, the figure is 98% (inactive).
Take `CCCOc1cccc(C(=O)Nc2ccccc2C(=O)N2CCN(C)CC2)c1`: the fluorescence ratio to DMSO is 99% (inactive).
Under `CCOc1ccc2[nH]c3nc(SCC(=O)NC4CCCC4)nnc3c2c1` stands 96% (inactive); under `COc1ccc(CNC(=O)COC(=O)c2c(C)nn(-c3ccccc3)c2C)cc1OC`, 98% (inactive).
As to `CC(C)(C)C1CCC(C(=O)NCC(c2cccs2)N2CCOCC2)CC1` (stereo not drawn), the fluorescence ratio to DMSO was 98% (inactive).
Turning to `Cc1cccc(NC(=O)c2ccc(OCC(=O)NCc3ccccc3)cc2)c1C`, the fluorescence ratio to DMSO is 97% (inactive).
On to `COc1ccccc1S(=O)(=O)NCc1ccc(C(=O)N(C)Cc2ccc(F)cc2)cc1`, for which the fluorescence ratio to DMSO was 92% (inactive).
Consider `Cc1nn(-c2ccccc2)c(C)c1C(=O)OCC(=O)NC(=O)NC1CCCCC1`, for which the fluorescence ratio to DMSO is 74% (active).
Under `C=CCn1c(CNS(=O)(=O)c2ccc(Br)cc2)nnc1SC` stands 96% (inactive).
Regarding `O=C(CSc1nnc(Nc2ccccc2F)s1)NC1CCCC1`, the fluorescence ratio to DMSO was 101% (inactive).
As for `C/C(CCc1ccccc1)=N\NC(=O)c1ccc(CN2CCOCC2)cc1`, the figure is 97% (inactive); as for `Cc1cccc(CS(=O)(=O)c2ncc(Cl)c(C(=O)Nc3ccc(F)cc3)n2)c1`, 44% (active); as for `Cc1ccccc1OC(=O)Cn1c(C(F)(F)F)nc2ccccc21`, 93% (inactive).
As for `CCOC(=O)N1CCN(C(=O)CN(C2CCCCC2)S(C)(=O)=O)CC1`, the figure is 73% (active); as for `Cc1sc2ncn(CC(=O)NCCCC(=O)N(C)Cc3ccccc3)c(=O)c2c1C`, 97% (inactive).
Turning to `Cc1cccc(N2CCN(C(=O)c3cnn4c(C(F)F)cc(-c5ccccc5)nc34)CC2)c1C`, the fluorescence ratio to DMSO was 97% (inactive).
With `O=C(Nc1ccccc1Cl)/C(Cl)=C(\Cl)S(=O)c1ccccc1` (stereo not drawn), the fluorescence ratio to DMSO was 43% (active).
For `Cc1cccc(N2CCN(C(=O)CCS(=O)(=O)c3ccc4c(c3)NC(=O)C(C)S4)CC2)c1C` (stereo not drawn), the fluorescence ratio to DMSO is 74% (active).
`COC(=O)C(=Nc1ccccc1)/C(C(=O)C(=O)N(C)c1ccccc1)=C(\O)c1ccc(Cl)cc1`: the fluorescence ratio to DMSO is 94% (inactive).
As for `O=C(Nn1cnc2ccccc2c1=O)c1ccc(F)cc1Cl`, the fluorescence ratio to DMSO was 26% (active).
Under `Cc1cccc(C)c1NC(=O)COC(=O)c1c(C)nn(-c2ccccc2)c1C` stands 100% (inactive); under `O=C(Cn1cnc2ccccc2c1=O)NNC(=O)c1ccccc1F`, 97% (inactive); under `CCOc1cc2[nH]c(=S)n(Cc3ccc(C(=O)NCCOC)cc3)c(=O)c2cc1OCC`, 98% (inactive).
Under `Cc1ccc(SCC(=O)Nc2ncc(C)s2)cc1` stands 71% (active); under `COc1ccc(CN2C(=O)CC(Cc3ccc(C)cc3)C2=O)cc1OC` (stereo not drawn), 97% (inactive).
For `CCCn1c(N)c(C(=O)CSc2nnc(-c3cccnc3)n2-c2ccc(C)cc2C)c(=O)[nH]c1=O`, the fluorescence ratio to DMSO was 101% (inactive).
For the compound `Nc1nc(COC(=O)CCC(=O)c2ccc(Cl)cc2)nc(Nc2ccccc2)n1`, the fluorescence ratio to DMSO is 94% (inactive).
As for `COc1ccc(CCNS(=O)(=O)c2ccc(F)cc2)cc1OC`, the figure is 62% (active).
Under `O=C(Nc1ccc(F)cc1)Nc1nnc([C@H]2C[C@H](O)[C@@H](CO)O2)s1` stands 104% (inactive); under `CCc1ccc(-c2cc(C(=O)NN3CCN(C)CC3)c3ccccc3n2)cc1`, 99% (inactive); under `CC(=O)Nc1ccccc1C(=O)C(=O)Nc1ccc(F)cc1`, 104% (inactive).
Under `CC(C)C(=O)N1CCN(c2nc(-c3ccccc3)c3c(c2C#N)CC(C)(C)OC3)CC1` stands 111% (inactive); under `COc1ccc(CCNS(=O)(=O)c2ccc(C(=O)NCc3ccco3)cc2)cc1OC`, 100% (inactive); under `O=C1CCCC2=C1C(c1cccs1)CC(=O)N2c1ccc(F)cc1` (stereo not drawn), 95% (inactive).
On to `O=C(COC(=O)c1cccc(Cl)c1Cl)NC1CCCCCC1`, for which the fluorescence ratio to DMSO was 93% (inactive).
With `CCC1OC(C2CC2)CC2=C1C(=O)OC(C)(C)O2` (stereo not drawn), the fluorescence ratio to DMSO is 97% (inactive).
Under `COc1ccc(C(=O)NC2CC2)cc1OC1CCN(C/C=C/c2ccccc2)CC1` stands 95% (inactive).
Under `O=C1OC(Oc2ccc(Br)cc2)(c2ccccc2)c2ccccc21` (stereo not drawn) stands 93% (inactive); under `O=C(c1cnn2ccccc12)N1CCc2ccccc21`, 103% (inactive); under `CC(=O)N1CCc2cc(S(=O)(=O)NC3CCCCC3)ccc21`, 97% (inactive).
Consider `Cc1cnc(C(=O)OCc2c(C)cc(C(C)(C)C)cc2C)cn1`, for which the fluorescence ratio to DMSO is 104% (inactive).
As for `C=C1CCN([C@H](C(=O)NCc2cc(OC)c(OC)c(OC)c2)C(C)C)S(=O)(=O)c2ccccc21`, the figure is 97% (inactive); as for `COc1cc([N+](=O)[O-])ccc1NC(=S)N1CCN(c2ccccn2)CC1`, 98% (inactive); as for `CN(Cc1ccccc1)C(=O)CCC1CCN(C(=O)c2ccco2)CC1`, 90% (inactive).
As for `COc1ccc(CC(=O)NCc2nnc(SCC(=O)Nc3ncc(C)s3)n2C)cc1`, the figure is 103% (inactive); as for `Cc1cccc(OCCNC(=O)CSc2ccc(C(F)(F)F)cc2[N+](=O)[O-])c1`, 98% (inactive); as for `CC(C)C(=O)NCC(c1cccs1)S(=O)(=O)c1ccc(F)cc1` (stereo not drawn), 11% (active).
As for `OCCC1CN(Cc2cccc(O)c2)CCN1CCc1ccccc1` (stereo not drawn), the figure is 93% (inactive).
On to `COc1cccc(NC(=O)CS(=O)(=O)c2cn(CC(=O)N3CCOCC3)c3ccccc23)c1`, for which the fluorescence ratio to DMSO is 97% (inactive).
As for `Cc1cccc(NS(=O)(=O)c2ccc(C)c(C(=O)NCc3cccnc3)c2)c1`, the figure is 98% (inactive); as for `CN(CC(=O)Nc1ccc(F)cc1)CC(=O)Nc1ccc(Cl)c(S(=O)(=O)N2CCOCC2)c1`, 100% (inactive); as for `COc1ccc(NC(=O)/C(Cl)=C(/Cl)S(=O)Cc2ccc(C)cc2)cn1` (stereo not drawn), 19% (active).
Under `CC1(C(=O)Nc2ccc3c(c2)OCCO3)CCN1C(=O)Cc1cc(F)ccc1F` (stereo not drawn) stands 100% (inactive); under `CCOc1ccc(C(=O)COC(=O)c2ccc(-n3cnnn3)cc2)cc1`, 101% (inactive); under `COC(=O)c1cc(NC(=O)CN2CCC(C(N)=O)(N3CCCCC3)CC2)cc(C(=O)OC)c1`, 104% (inactive).
As for `CCCOc1ccc(C(=O)C(CCC(CNCC)C(=O)c2ccc(OCCC)cc2)CNCC)cc1` (stereo not drawn), the figure is 94% (inactive); as for `Cc1cc(C(=O)CSc2nc(N)cc(=O)[nH]2)c(C)n1CCc1ccc(Cl)cc1`, 95% (inactive).
